The results in this text go back to PubChem BioAssay.

In test [1] the test system is Hepatitis C virus NS3 helicase. As to the kind of experiment: HCV NS3 helicase inhibitors, primary screen, biochemical, fluorescence polarization, LOPAC1280 library (AID 687035; in the data active means inhibition above about 37%). Particulars: Purified HCV NS3 helicase, Cy5-dT15 ssDNA binding fluorescence polarization; stronger effect = higher value; concentration not given here. On the technique in general: Fluorescence polarisation rises when a labelled molecule tumbles more slowly, as on binding a larger partner.

Test [2] can be described thus: Cy5 fluorescence quenching or enhancement artefacts, artefact control for HCV NS3 helicase inhibitor project, biochemical, LOPAC1280 (AID 687037). Particulars: Cy5-DNA-NS3h complex fluorescence interference counterscreen. A general note: Counterscreens check selectivity or assay interference.
A short description of test [3]: sensitizers of A549 cells to miR-34 induction, primary screen, imaging, A549 dox-inducible miR-34, nuclei and caspase counts (AID 1347080;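 active means compounds whose cell count with miR-34 switched on is under 0.7 times the count with it off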). Particulars: A549 miR-34 inducible, Hoechst nuclei count, 48 h.
Test [4] can be described thus: phospholipid biosynthesis inhibitors in animal cells, primary screen, cell-based, LOPAC library, screen 4 (AID 1347384). Particulars: phospholipid biosynthesis inhibition screen, at 10 µM.
Test [5] in a line: viability rescue of complex I mutant cybrids, primary screen, cell-based, galactose medium, ATP luminescence (AID 1645843;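 active means z-score of at least 1.8 in each of two replicates, scored against plate mean and spread of sample wells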;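 further: positive z means more ATP and so rescue of galactose-driven cybrid death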). Particulars: complex I mutant cybrid cells, 72 h, stronger effect = higher value.
Test [6] can be described thus: survival rescue of mitochondrial mutant cells in low glucose, primary screen, MELAS cybrids, Rieske KO mouse fibroblasts, CellTiter-Glo (AID 1508586;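 active means mean z-score across replicates of 1.96 or higher in either the MELAS or the Rieske mutant cell line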;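 further: z relative to plate mean and SD of compound and empty wells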). On the technique in general: ATP-based viability assays read luminescence as a measure of living cells.
Setting [7] is: stronger effect = lower value, cell number ratio, induced over uninduced.
[8] abbreviates: measured here: relative caspase fold change +Dox/-Dox.
Where [9] appears, read: measured here: total cells with miR-34 induction, stronger effect = lower value.
Where [10] appears, read: measured here: total cells without miR-34 induction.
Setting [11] is: MELAS cybrid survival, CellTiter-Glo 48 h, stronger effect = higher value.
Setting [12] is: Rieske KO mouse fibroblast survival, CellTiter-Glo 72 h.

Calls of active or inactive are those of the source. Unless noted, how the calls were made is not given here.

For the molecule `CSc1ccccc1N1CCN(CCCCCC(=O)NC2CCCc3ccccc32)CC1` (stereo not given), the inhibition (commonly the drop in the measured response relative to a control, in per cent) in test [1] is -5% (inactive). Besides, the fluorescence ratio (interference) in test [2] was 1 (inactive). For the same molecule, the fold change was 0.986 (inactive) in test [3] (setting [7]) and 1.19 in test [3] (setting [8]). The cell count in test [3] (setting [9]) was found to be 7020; in test [3] (setting [10]), 7120. The result in test [4] was inactive. The z-score in test [5] was -1.29 (inactive).

As for `O=C1/C(=C/c2ccsc2)CC/C1=C\c1cccs1`, the inhibition in test [1] is -4% (inactive). Besides, in test [2], the fluorescence ratio (interference) is 1 (inactive). Moreover, the fold change in test [3] (setting [7]) is 0.99 (inactive); in test [3] (setting [8]), 1.31. The figures for the cell count in test [3] (setting [9]) and in test [3] (setting [10]) were 9920 and 10000, respectively. Moreover, the result in test [4] was inactive. In test [5], the z-score was 1.23 (inactive).

As to `c1ccc2c(c1)CCC[C@H]2Nc1nc2ccccc2[nH]1`, the inhibition in test [1] was -3% (inactive). Moreover, in test [2], the fluorescence ratio (interference) is 1 (inactive). In addition, the fold change in test [3] (setting [7]) is 1.09 (inactive); in test [3] (setting [8]), 0.557. The results for the cell count in test [3] (setting [9]) and in test [3] (setting [10]) were 7820 and 7150, respectively. The call in test [4] was inactive. Also, in test [5], the z-score is -0.675 (inactive).

Consider `Oc1ccc(/C=C/c2ccc(/C=C/c3ccc(O)cc3)c(Br)c2)cc1`, for which the inhibition in test [1] is -3% (inactive). Besides, in test [2], the fluorescence ratio (interference) is 1 (inactive). The fold change in test [3] (setting [7]) is 1.33 (inactive); in test [3] (setting [8]), 1.11. Also, the results for the cell count in test [3] (setting [9]) and in test [3] (setting [10]) were 3040 and 2280, respectively. Besides, in test [4], the outcome was inactive. Further, in test [5], the z-score is 0.44 (inactive).

`NC[C@@H]1O[C@H](c2ccccc2)Cc2c1ccc(O)c2O`: the inhibition in test [1] was -3% (inactive). In addition, in test [2], the fluorescence ratio (interference) is 0.9 (inactive). Besides, the figures for the fold change in test [3] (setting [7]) and in test [3] (setting [8]) were 0.966 (inactive) and 1.26, respectively. In addition, the cell count in test [3] (setting [9]) came to 9490; in test [3] (setting [10]) it was 9820. In addition, in test [4], the outcome was inactive. Besides, the z-score in test [5] is -1.3 (inactive).

Turning to `C=C1C[C@@]23CC[C@H]4[C@@](C)(CCC[C@@]4(C)C(=O)O)[C@@H]2CC[C@]1(O)C3`, the inhibition in test [1] is -3% (inactive). In addition, the fluorescence ratio (interference) in test [2] was 1 (inactive). Also, the figures for the fold change in test [3] (setting [7]) and in test [3] (setting [8]) were 0.931 (inactive) and 1.06, respectively. Further, the cell count stood at 9720 in test [3] (setting [9]) and 10400 in test [3] (setting [10]). Further, in test [4], the outcome was inactive. Also, the z-score in test [5] was 0.98 (inactive).

As to `Cc1cc2c(cc1Cl)N(C(=O)Nc1ccnc3ccccc13)CC2`, the inhibition in test [1] is -1% (inactive). The fluorescence ratio (interference) in test [2] is 0.9 (inactive). Besides, the fold change in test [3] (setting [7]) is 1.12 (inactive); in test [3] (setting [8]), 1.03. For the same molecule, the cell count in test [3] (setting [9]) worked out at 10500; in test [3] (setting [10]), 9390. Further, the outcome in test [4] was inactive. In test [5], the z-score was -0.09 (inactive).

With `OCC1O[C@H]([S-])[C@@H](O)C(O)[C@@H]1O.[Au+]` (stereo not given in full), the inhibition in test [1] is 36% (inactive). Moreover, the fluorescence ratio (interference) in test [2] is 1 (inactive). The fold change in test [3] (setting [7]) was 0.895 (inactive); in test [3] (setting [8]), 0.924. The cell count was 6430 in test [3] (setting [9]) and 7180 in test [3] (setting [10]). Moreover, the result in test [4] was inactive. The z-score in test [5] is -1.29 (inactive).

Take `CN(C)CCCc1cc(C(=O)Nc2ccc(-c3ccncc3)cc2)ccc1O`: the inhibition in test [1] was -1% (inactive). The fluorescence ratio (interference) in test [2] is 1 (inactive). Moreover, the figures for the fold change in test [3] (setting [7]) and in test [3] (setting [8]) were 1 (inactive) and 1.13, respectively. The cell count in test [3] (setting [9]) and in test [3] (setting [10]) was 7450 in each case. Besides, the result in test [4] was inactive. The z-score in test [5] was 1.58 (inactive).

`Nc1nc(OCC2CCCCC2)c2[nH]cnc2n1`: the inhibition in test [1] was -2% (inactive). Besides, the fluorescence ratio (interference) in test [2] was 1 (inactive). In addition, the fold change in test [3] (setting [7]) is 1.47 (inactive); in test [3] (setting [8]), 1.19. For the same molecule, the cell count was 7330 in test [3] (setting [9]) and 4990 in test [3] (setting [10]). Besides, the result in test [4] was inactive. In addition, the z-score in test [5] was -0.68 (inactive).

Turning to `C=C1C(=CC=C2CCC[C@@]3(C)[C@H]2CC[C@H]3C(C)C=CC(C)C(C)C)CC(O)CC1O` (stereo not given in full), the fold change in test [3] (setting [7]) is 0.932 (inactive); in test [3] (setting [8]) it was 0.78. Also, the cell count in test [3] (setting [9]) amounted to 7360; in test [3] (setting [10]), 7890. Further, the z-score in test [6] (setting [11]) is -0.45 (inactive); in test [6] (setting [12]), 1.18.

For the molecule `CCNc1nc2c(ncn2[C@H]2C[C@H](O)[C@@H](CO)O2)c(=O)[nH]1`, in test [1], the inhibition is -2% (inactive). In test [2], the fluorescence ratio (interference) is 1 (inactive). Also, the fold change in test [3] (setting [7]) was 0.97 (inactive); in test [3] (setting [8]), 1.78. In addition, the cell count was determined as 9970 in test [3] (setting [9]) and 10300 in test [3] (setting [10]). Also, in test [4], the molecule was called inactive. The z-score in test [5] was -0.005 (inactive).

In the case of `CC1(C)OC2C[C@H]3[C@@H]4CCC5=CC(=O)CC[C@]5(C)[C@]4(F)C(O)C[C@]3(C)[C@@]2(C(=O)CCl)O1` (stereo not given in full), the fold change is 0.851 (inactive) in test [3] (setting [7]) and 0.816 in test [3] (setting [8]). In addition, the cell count turned out to be 4440 in test [3] (setting [9]) and 5220 in test [3] (setting [10]). Further, the z-score in test [6] (setting [11]) was -0.306 (inactive); in test [6] (setting [12]), -0.265.
